For 40 molecules, AC50 and outcome results are on record in PubChem BioAssay (EPA / NIEHS).

The structures appear in SMILES notation. The source made the active and inactive calls. The calls were made as follows: active = hit-call score of the fitted dose curve at least 0.9, where 1 is the maximum; inactive = score below 0.9.

A short description of the test: BSK_SAg_PBMCCytotoxicity: PBMC Cytotoxicity Assessment in the BioMAP Diversity Plus: SAg Assay (AID 2283093).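 Also: fitted both ways against DMSO so a hit may be loss or gain of signal.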 The settings on record: primary human HUVEC with PBMC. The procedure: BSK_SAg is a cell-based, multiplexed-readout assay that uses umbilical vein endothelium and peripheral blood mononuclear cells, a human vascular primary cell co-culture, with measurements taken at 24 hours after chemical dosing in a 96-well plate.BSK_SAg_PBMCCytotoxicity is an assay component measured in the BSK_SAg assay. It measures Alamar blue related to cell death using Alamar Blue Reduction technology.Data from the assay component BSK_SAg_PBMCCytotoxicity was analyzed into 1 assay endpoint. This assay endpoint, BSK_SAg_PBMCCytotoxicity, was analyzed with bidirectional fitting relative to DMSO as the negative control and baseline of activity. Using a type of viability reporter, gain or loss-of-signal activity can be used to understand changes in the viability. Furthermore, this assay endpoint can be referred to as a secondary readout, because this assay has produced multiple assay endpoints where this one serves a viability function. To generalize the intended target to other relatable targets, this assay endpoint is annotated to the cell cycle intended target family, where the subfamily is cytotoxicity.
The levels of cell surface (or secreted, indicated by the prefix "s") biomarker endpoints were measured by ELISA. Overt cytotoxicity to cells in confluent adherent cultures (all systems other than the BT system) was assessed by measuring total protein levels using sulforhodamine B (SRB) staining in parallel cultures at the time of biomarker measurements, indicated as SRB endpoints. For proliferation assays for adherent cell types, individual cell types are cultured at sub-confluence and relative cell numbers quantified by SRB staining at time points optimized for each system (48 h: 3C and CASM3C systems; 72 h: BT and HDF3CGF systems; 96 h: SAg system). SRB was performed by staining cells with 0.1% SRB after fixation with 10% TCA and reading wells at 560 nm.Viability and proliferation of PBMC (T cells) was quantified by Alamar Blue reduction for the SAg and BT systems. For PBMC viability (referred to as PBMC Cytotoxicity within the assay endpoint names), cells were plated (75,000/well in a 96-well plate) and then chemical samples added for 1 h before addition of activators, SEB and TSST-1 (20 ng/mL final concentration each). Cells were incubated for 90 h. Then, Alamar Blue (20 uL/well) (Invitrogen, Cat DAL1100) was added for 6 h, and the plates were read with a fluorescence microplate reader at 546/580 nm (excitation/emission). For PBMC proliferation, cells were plated and activated as above but incubated for only 16 h prior to addition of Alamar Blue. Plates were read after 6 h.
As a reminder, the AC50 is the concentration at which the activity in the assay is half-maximal. As for `CCCCCCCCCCCO`, the concentration at half-maximal activity (AC50) is 33.1 µM (active).

Take `Cc1ccc(C(C)C)cc1`: the result was inactive.

Consider `CC(C)(c1cc(Br)c(O)c(Br)c1)c1cc(Br)c(O)c(Br)c1`, for which the concentration at half-maximal activity (AC50) is 33.3 µM (active).

As for `O=C1c2ccccc2C(=O)N1CCc1noc(-c2ccc(CN3CCCCCC3)s2)n1`, the result was inactive.

Regarding `C[C@]12CC[C@@H]3c4ccc(O)cc4CC[C@H]3[C@@H]1CC[C@H]2O`, the outcome was inactive.

In the case of `CCCCCCCCN(C)CCCCCCCC`, the outcome was inactive.

Regarding `CCOC(=O)O[C@H](C)OC(=O)c1ccc2c(c1)cc(C(=O)NC1CCN(C(C)C)CC1)n2Cc1cc(-c2ccc(Cl)s2)on1`, the half-maximal activity concentration (AC50) is 2.82 µM (active).

Consider `CCCCOC(=O)c1ccc(O)cc1`, for which the outcome was inactive.

`CCN(Cc1cccnc1)C(=O)c1cccc(Cl)c1[C@]1(C)C(=O)N(Cc2ccc(OC)cc2OC)c2ccc(Cl)cc21`: the outcome was inactive.

As to `CCO[Si](CCCNC(N)=O)(OCC)OCC`, the outcome was inactive.

For the molecule `O=C(O)c1ccccc1C(=O)OCc1ccccc1`, the result was inactive.

`CC(C)(C)c1csc(-c2cc3cc(OCc4ccccc4CC(=O)O)ccc3o2)n1`: the result was inactive.

On to `CN(C)C(=O)C1(N2CCCCC2)CCN(CC[C@@]2(c3ccc(Cl)c(Cl)c3)CN(C(=O)c3ccccc3)CCO2)CC1`, for which the AC50 is 15.4 µM (active).

Turning to `Cc1oc2c(NC(=O)c3c(Cl)cccc3Cl)cccc2c1C(C)(C)O`, the concentration at half-maximal activity (AC50) is 14.2 µM (active).

`NC(=O)c1nc(-c2cccc(-c3cc(F)ccc3OCC(F)(F)C(F)(F)F)c2)n[nH]1`: the half-maximal activity concentration (AC50) is 35.7 µM (active).

As to `Cc1occc1C(=O)Nc1ccc(C(=O)N2CCC(F)(F)/C(=C\C(=O)N3CCC(N4CCCCC4)CC3)c3ccccc32)cc1`, the outcome was inactive.

With `Cc1ncc(CO)c(CO)c1O`, the result was inactive.

In the case of `CCCCCCCCCC(=O)O`, the result was inactive.

On to `Oc1ccccc1`, for which the result was inactive.

For `O=c1ccc2ccccc2o1`, the outcome was inactive.

For `Cc1ccc2oc(CN(Cc3ccccc3)C(=O)Nc3c(F)cc(F)cc3F)c(-c3ccc(Cl)cc3)c2c1`, the result was inactive.

Consider `CCCCCCCCOc1ccc(C(=O)c2ccccc2)c(O)c1`, for which the outcome was inactive.

Regarding `CN(C[C@@H](CC[N+]12CCC(C3CCCCC3)(CC1)CC2)c1ccc(Cl)c(Cl)c1)C(=O)c1cc(C(F)(F)F)cc(C(F)(F)F)c1`, the concentration at half-maximal activity (AC50) is 9.71 µM (active).

As to `CCCCCCCC[Si](OCC)(OCC)OCC`, the half-maximal activity concentration (AC50) is 18.7 µM (active).

Turning to `O=C(O)c1ccccc1-n1cc(C(=O)O)c(=O)c2cc(Nc3c(F)cc(F)cc3Cl)c(Cl)cc21`, the result was inactive.

Take `CCCCCc1ccc(N)cc1`: the outcome was inactive.

For `O=c1c(-c2ccc(O)cc2)coc2cc(O)cc(O)c12`, the AC50 was 20 µM (active).

Regarding `O=C(O)Cn1c(=O)n(Cc2ccc(Br)cc2F)c(=O)c2ccc(Cl)cc21`, the result was inactive.

Consider `CN(C)c1ccc(C(=C2C=CC(=[N+](C)C)C=C2)c2ccc(N(C)C)cc2)cc1`, for which the AC50 was 5.83 µM (active).

Regarding `O=CCCCC=O`, the AC50 is 20.6 µM (active).

Turning to `CCN(Cc1cccc(S(=O)(=O)O)c1)c1ccc(C(=C2C=CC(=[N+](CC)Cc3cccc(S(=O)(=O)O)c3)C=C2)c2ccccc2S(=O)(=O)[O-])cc1`, the AC50 was 10 µM (active).

As to `COc1ccc2cc(S(=O)(=O)N[C@H](CC(=O)N[C@H](Cc3ccc(CN4[C@H](C)CCC[C@@H]4C)cc3)C(=O)N(C)C(C)C)c3ccc4c(c3)OCO4)ccc2c1`, the concentration at half-maximal activity (AC50) is 14.6 µM (active).

As to `O=C(Nc1ccc(Cl)cc1)Nc1ccc(Cl)c(Cl)c1`, the AC50 was 2.72 µM (active).

As for `O=c1[nH]sc2ccccc12`, the AC50 was 3.66 µM (active).

In the case of `Cc1c2ccccc2c(C)c2c1ccc1ccccc12`, the concentration at half-maximal activity (AC50) is 34 µM (active).

As to `COc1cc(C(=O)NC2CCN(C)CC2)ccc1Nc1ncc2c(n1)N(C1CCCC1)CC(F)(F)C(=O)N2C`, the concentration at half-maximal activity (AC50) was 13.8 µM (active).

`OCCO`: the outcome was inactive.

Turning to `Cc1cc2c(cc1C(F)(F)F)N(C(=O)Nc1ccc(Oc3cccnc3C)nc1)CC2`, the outcome was inactive.

Consider `Clc1cc(Cl)c2c(c1)N=C1CCCCCN1C2`, for which the result was inactive.

For the molecule `CC1(C)NC(=O)N(c2ccc([N+](=O)[O-])c(C(F)(F)F)c2)C1=O`, the result was inactive.
